# Source: PubChem BioAssay (National Center for Advancing Translational Sciences (NCATS))
# Hits are enriched below; roughly 1.2% of the tested compounds scored in any of these assays.
# VDR inhibitor: blocks the human vitamin D receptor | P11473 | VDR-SRC2-3 peptide fluorescence polarization, 2 h | Potency, µM, inactives show max response, negative = inhibition, usual class: inhibitors | 400,000 tested, 0.93% active | AID 504847
#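 The screen uses fluorescence polarization to detect compounds that interfere with recruitment of the SRC2-3 coactivator peptide to VDR; plates are read after 2 h at room temperature.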
# GoLoco inh red: RGS12 GoLoco-Gai1 interaction inhibition; P63096; Gai1:RGS12 GoLoco peptide FP, rhodamine, 10 min; Potency, µM (doses to about 61.6 µM), for inactives: at the top dose activity, negative = inhibition, usual class: inhibitors; 230,000 tested, 0.44% active; active = well fitted inhibition curve with a large enough effect, not every such curve was filed as active; inactive = no such curve, though single readings can be large or run the other way; note: nearly all actives have a fitted effect of over 30% in size
# Target sequence (P63096 whole entry, looked up): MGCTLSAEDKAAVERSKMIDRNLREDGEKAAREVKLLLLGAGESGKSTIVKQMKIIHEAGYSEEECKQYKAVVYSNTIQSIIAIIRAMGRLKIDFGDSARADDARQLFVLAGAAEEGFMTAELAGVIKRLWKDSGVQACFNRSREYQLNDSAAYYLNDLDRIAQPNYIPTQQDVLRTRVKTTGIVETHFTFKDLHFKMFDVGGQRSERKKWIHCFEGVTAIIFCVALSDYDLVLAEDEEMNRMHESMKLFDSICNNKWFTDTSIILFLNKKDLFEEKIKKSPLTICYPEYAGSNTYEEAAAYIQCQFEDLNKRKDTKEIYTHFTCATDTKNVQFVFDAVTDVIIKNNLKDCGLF
# TexasRed fluor: Texas Red fluorescence interference in TRb-SRC2 counter-screen | TRb/SRC2 Texas Red total fluorescence interference | AID 1479 | Potency, µM (series often up to 106 µM), inactives show at the top dose fluorescence change, negative = quenching | 280,000 tested, 0.29% active; active = well fitted curve in either direction with a large enough effect; inconclusive = small, poorly fitted or top-dose-only effect
#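 Human TRb ligand-binding domain at 0.6 uM with 20 nM Texas Red SRC2 peptide in Tris buffer containing 1 uM T3 and 5% DMSO, incubated with compound 5 h at ambient temperature. Total fluorescence (555/632 nm) calculated as parallel + 2 × perpendicular.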
# TRb SRC2 PPI: inhibitors of human thyroid hormone receptor beta-SRC2 interaction | P10828 | Potency, µM (titrated, usually from 106 µM), without a hit: at the highest dose activity change, negative = inhibition, most hits filed as inhibitors | TRbeta-SRC2 peptide binding, fluorescence polarization; receptor liganded with 1 µM T3 | 280,000 tested, 0.065% active;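 note: plate controls were bound peptide for no effect and peptide without receptor for full effect; nearly all actives have a fitted effect of over 50% in size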
#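 Human TRb LBD (0.6 uM) plus Texas Red-labeled SRC2 peptide (20 nM), 1uM T3, 5% DMSO, 5 hr at ambient temperature. Decreased polarization (555/632 nm) flags inhibition; data normalized to free and bound peptide controls.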
# KAT2A inh: GCN5L2 (KAT2A) acetyltransferase inhibition. Q92830. GCN5L2 HAT assay, ThioGlo1 CoA-SH fluorescence. Potency, µM (highest dose often 58.9 µM), without a hit: at the highest dose activity change, negative = inhibition, most hits filed as inhibitors. 390,000 tested, 0.21% active
#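 GCN5L2 (20 nM) in 50mM HEPES pH 7.5, 0.1mM EDTA, 0.01% Tween-20 preincubated 15 min with compounds at room temperature. Reaction started with H3(1-25) 75uM, acetyl-CoA 70uM, ThioGlo1 50uM; CoA-thiol fluorescence (Ex340/Em540) read at 0 and 20 min.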
# The depositor's hits bear a star; u = inconclusive; x = not tested or not shown; ! = not active in a repeat; [ ] = another dose, or the depositor's remark. Unless noted, calls come from the whole dose curve; as a rule, active = well fitted curve in the direction sought with a large enough effect; inconclusive = small, poorly fitted or top-dose-only effect, or another doubt; inactive = no such curve, though single readings can be large; an effect the other way counts as inactive or inconclusive. Unless noted, % is set by controls: 0 for no effect and ±100 for the full control effect; potency is the fitted concentration of half-maximal effect.
SMILES,VDR inhibitor,GoLoco inh red,TexasRed fluor,TRb SRC2 PPI,KAT2A inh
S=c1nc(-c2cccc(Cl)c2)[nH][nH]1,-15%,18%,-3%,0%,-17%
Fc1ccc(Nc2ccnc(-c3ccccc3C(F)(F)F)n2)cc1,45µM*,7%,x,x,u
CCCN1CNc2c(c(=O)[nH]c(=S)n2CCc2cc(C)ccc2C)C1,3%,x,x,x,x
Cc1ccc(C(=O)Nc2nc(=O)n(C)s2)cc1,-11%,7%,-2%,-2%,1%
Cc1nn(-c2ccc(S(=O)(=O)O)cc2)c(O)c1N=Nc1ccc(-c2ccc(N=Nc3ccc4c(S(=O)(=O)O)cc(S(=O)(=O)O)c(N)c4c3O)c(O)c2)cc1O.[Cu].[Cu],x,3.2µM*,x,x,x
CCc1cc(C(=O)Nc2sc(C)c(CC)c2C#N)no1,79µM*,x,3%,-6%,-15%
Cc1ccc(C)c(N2CCN(c3ncnc4c3nc3n4CCCCC3)CC2)c1,5%,x,4%,11%,-6%
CCc1nnc(/N=C/c2c(O)n(-c3ccc(Cl)cn3)c(=O)c3ccccc23)s1,-8%,5%,-2%,-5%,-5%
O=S(=O)(c1ccc2c(c1)OCO2)N1CCN(c2nc(-c3cccs3)nc3ccccc23)CC1,0%,x,x,x,x
O=C(NCCCCc1ccccc1)c1cccc(NC(=O)C2CC2)c1,79µM*,x,x,x,x
COc1ccc2c(c1)O[C@@H](c1ccc3c(c1)OCO3)[C@H](OC(=O)N[C@H](C)C1CCCCC1)C2=O,-5%,32µM*,-1%,-3%,x
CCOC(=O)c1ccc(N=C2SC(C(=O)NC)CC(=O)N2Cc2ccc(F)cc2)cc1 (configuration not stated),-2%,1%,5%,-3%,-5%
Cc1nc(N=Nc2cc(S(=O)(=O)O)c3cc([N+](=O)[O-])cc(S(=O)(=O)O)c3c2)c(COP(=O)(O)O)c(C=O)c1O,40µM*!,7%,28µM*[quencher],11%,u
O=C(c1cccc2ccccc12)N1CCN(S(=O)(=O)c2ccccc2)CC1,1%,x,x,x,x
Cc1ccc(-n2c(-c3ccco3)n[nH]c2=S)cc1,-15%,-4%,-1%,1%,-1%
Cc1ccc2ncc(C(=O)c3ccc(C)c(C)c3)c(S(=O)(=O)c3ccccc3)c2c1,1%,x,7%,-2%,-9%
CC(C)c1nc2sc3c(=O)[nH]c(=S)[nH]c3c2c2c1CCCC2,71µM*,1%,-2%,1%,-6%
COC(=O)c1ccc(C2C(C(=O)c3cc4ccccc4o3)=C(O)C(=O)N2c2cc(C)on2)cc1 (configuration not stated),-13%,x,x,x,-11%
CCc1nn(-c2ccccc2)c2nc(-c3ccc(O)cc3)c3cc(OC)c(OC)cc3c12,-13%,x,5%,-4%,-3%
c1ccc(Nc2cc(-c3ccoc3)ncn2)cc1,11µM*,106%,x,x,-13%
CN1CC2(Cc3cc([N+](=O)[O-])ccc31)C(=O)OC(C)(C)OC2=O,-13%,x,x,x,x
C=C(CC(=O)O)C(=O)O (tested in a mixture with another compound),x,-3%[14.2 µM],x,x,x
NN=C1c2cc(S(=O)(=O)NCCO)ccc2-c2ccc(S(=O)(=O)NCCO)cc21,-1%,x,x,x,x
CC1(C)CCC(C)(C)c2cc(C(=O)Nc3ccc(C(=O)O)cc3)ccc21,79µM*!,-5%,-5%[201 µM],-6%[201 µM],u
CCCOC(=O)c1cc(-c2ccc(/C=C3/C(=O)N(C)C(=O)C(C#N)=C3C)o2)ccc1Cl,50µM*,x,x,x,x
SMILES,VDR inhibitor,GoLoco inh red,TexasRed fluor,TRb SRC2 PPI,KAT2A inh
Nc1cc(Cl)c([N+](=O)[O-])cc1O,x,-15%,-1%,0%,x
CCOC(=O)N1CCN(CCC(=O)c2ccc(Br)cc2)CC1,18µM*,x,x,x,-1%
CC(=O)N1N=C(c2ccc(C)cc2)CC1c1cn(-c2ccccc2)nc1-c1cccs1 (configuration not stated),4%,x,100µM*[quencher],-7%,1%
O=C1C=CC(=O)c2c(O)c(N3CCN(CCO)CC3)c(Cl)c(O)c21,8.9µM*,x,x,x,x
COC(=O)C1=C(C(=O)OC)C(C(=O)OC)C(C(=O)OC)C(C(=O)OC)(C(=O)OC)C(C(=O)OC)=C1C(=O)OC (configuration not stated),40µM*,x,x,x,x
COc1ccc(OCc2nnc(SCC(=O)N(C)Cc3ccccc3)n2N)cc1,79µM*,-6%,-5%,-3%,-2%
Cn1cnc([N+](=O)[O-])c1S(=O)(=O)Oc1ccccc1,25µM*,x,x,x,x
O=C(Nc1ccc(O)cc1)C1CC=CCC1 (configuration not stated),-3%,25µM*,8%,-24%,-2%
O=C1NC(=Nc2ccccc2)S/C1=C\C=C\c1ccco1,u,122%,1%,6%,u
CCNc1ccc(Br)cc(C(=O)/C=C/c2ccccc2Cl)c1=O,28µM*,x,x,x,x
CCOC(=O)C(CC(=O)O)NCc1ccco1 (configuration not stated),-21%,-1%,1%,7%,-3%
CCCCOc1cccc(C(=O)N2CCN(CCc3ccncc3)CC2)c1,2%,x,7%,-3%,1%
CN(C)c1ccc(N2C(=O)CSC2=S)cc1,89µM*,236%,-10%,-4%,1%
Cc1cc(O)c(C=O)c2c1C(=O)Oc1c(COC(=O)/C=C/C(=O)O)c(O)c(C(=O)O)c(C)c1O2,6.3µM*,-15%,7.1µM*[quencher],u,20µM*
OC[C@@H]1[C@@H](c2ccc(Cl)cc2)C(c2cccc(Cl)c2)=NN1c1ccccc1,-22%,1%,-6%,0%,28µM*!
CC(=O)c1sc(NCc2ccc(C)cc2)nc1C,24%,x,x,x,0%
Cc1nc(NC(=O)C2CCCC2)sc1Cc1ccc2c(c1)OCO2,15%,0%,-3%,-6%,-11%
CCSc1nc(=S)cc(C)[nH]1,79µM*,4%,1%,-1%,5%
COCCN1C=C2C(=O)C(C)(OC(=O)CCC(=O)OC)C(=O)C(Br)=C2C=C1c1ccc(OC)cc1 (configuration not stated),22µM*,11%[14.2 µM],-1%[11.2 µM],3%[11.2 µM],x
Cc1cccc(NS(=O)(=O)c2ccc3[nH]c4c(c3c2)CCCCCC4)c1,6%,x,3%,0%,-4%
CCCCC(CC)COP(=O)(O)OCC(CC)CCCC (configuration not stated),x,x,0%[201 µM],2%[201 µM],x
O=C(CSc1ccc(-c2ccccn2)nn1)c1ccccc1,3%,6%,-5%,-3%,-2%
CNC1(c2nnnn2-c2ccccc2C)CCOC(C)(C)C1 (configuration not stated),22µM*,2%,-1%,8%,1%
C=C(C)C(=O)OCC[N+](C)(C)C,x,x,-1%[201 µM],0%[201 µM],x
COc1ccc(-c2nc3ccccn3c2Nc2ccccc2C)cc1,-5%,x,x,x,x
Cc1ccccc1-c1ccc2ncnc(-n3ccnc3)c2c1,14µM*,6%,x,x,-14%
